Assay [1] in a line: NCI Yeast Anticancer Drug Screen. Data for the rad50 strain (AID 155).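 Note: 0% = growth of vehicle-only cultures of the same strain.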 As to conditions: S. cerevisiae rad50 strain growth inhibition, active compounds read high. An outline of the steps:
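Cells are treated with compound, grown, and their growth is then scored against vehicle-only cultures of the same repair-deficient yeast strain.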

Assay [2] can be described thus: NCI Yeast Anticancer Drug Screen. Data for the mec2-1 strain (AID 157). As to conditions: S. cerevisiae mec2-1 strain, active compounds read high. In outline: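 Strain: mec2-1 (DNA repair/cell cycle alteration). Compound exposure, then growth measured; inhibition expressed relative to vehicle.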
Assay [3] in a line: NCI Yeast Anticancer Drug Screen. Data for the sgs1 mgt1 strain (AID 161).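 Note: 0% = growth of cultures given vehicle only.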 As to conditions: S. cerevisiae sgs1 mgt1 strain, active compounds read high. An outline of the steps: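 Read-out: growth inhibition vs vehicle controls. Cells: mutant yeast strain deficient in DNA damage repair.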
Assay [4] can be described thus: NCI Yeast Anticancer Drug Screen. Data for the cln2 rad14 strain (AID 165).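 Note: 0% = growth equal to vehicle treated cultures.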 As to conditions: S. cerevisiae cln2 rad14 strain, active compounds read high. An outline of the steps:
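Compounds are applied to the cln2 rad14 yeast strain, and growth is then compared with that of vehicle-treated cultures to give inhibition.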

The nature of assay [5]: NCI Yeast Anticancer Drug Screen. Data for the bub3 strain (AID 167). As to conditions: S. cerevisiae bub3 mutant strain, active compounds read high. An outline of the steps:
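Part of a panel of yeast mutants defective in DNA damage repair or cell cycle regulation. Each strain is grown with compound, and inhibition is calculated relative to solvent-treated cultures.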

Assay [6] in a line: NCI Yeast Anticancer Drug Screen. Data for the mlh1 rad18 strain (AID 175). As to conditions: S. cerevisiae mlh1 rad18 strain growth inhibition, active compounds read high. An outline of the steps:
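Read-out is yeast growth inhibition, calculated against vehicle-only controls. The compound was applied to a strain engineered with DNA damage repair alterations.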

The mark [7] stands for this setting: at 5.0 µM (retest, dose inferred, filed as 0.5).
[8] abbreviates: at 50.0 µM (retest, dose inferred, filed as 5.0).

This is part of a sample that, as a whole, favours compounds with a hit. Of some 79,000 tested, about 15% had one in any assay. Values without a mark were called inactive. Activity calls are given as the source filed them. Cut-off read from the data, not from the text of the source: active = growth inhibition above about 70%; inactive = the rest.

For `CCNC(=O)COc1ccc(Cl)cc1Cl`, the growth inhibition in assay [1] (setting [7]) was -2%; in assay [1] (setting [8]), 10%; in assay [1] (at 50.0 µM), -17.6%; in assay [2] (setting [7]), -10%; in assay [2] (setting [8]), 2%; in assay [2] (at 50.0 µM), -19.4%. In addition, the growth inhibition in assay [3] (setting [7]) was 0%; in assay [3] (setting [8]), -6%; in assay [3] (at 50.0 µM), -15.4%; in assay [4] (setting [7]), 7%; in assay [4] (setting [8]) it was 13%; in assay [4] (at 50.0 µM) it was 38.8%. For the same compound, the growth inhibition in assay [5] (setting [7]) was -5%; in assay [5] (setting [8]) it was -3%; in assay [5] (at 50.0 µM), -29.4%; in assay [6] (setting [7]) it was 8%; in assay [6] (setting [8]), 2%; in assay [6] (at 50.0 µM), -27.4%.

With `O=C(CSc1nnc(-c2ccc(N=Cc3ccc(Cl)cc3)cc2)o1)Nc1ccccc1Cl`, the growth inhibition in assay [1] (setting [7]) is 22%; in assay [1] (setting [8]), 57%; in assay [1] (at 50.0 µM), 54.8%; in assay [2] (setting [7]), -10%; in assay [2] (setting [8]) it was 44%; in assay [2] (at 50.0 µM) it was -11.8%. For the same compound, the growth inhibition in assay [3] (setting [7]) is 7%; in assay [3] (setting [8]), 40%; in assay [3] (at 50.0 µM), 6.25%; in assay [4] (setting [7]), 14%; in assay [4] (setting [8]) it was 28%; in assay [4] (at 50.0 µM) it was -54.5%. The growth inhibition in assay [5] (setting [7]) is -1%; in assay [5] (setting [8]), 20%; in assay [5] (at 50.0 µM), -11.8%; in assay [6] (setting [7]) it was 2%; in assay [6] (setting [8]) it was 58%; in assay [6] (at 50.0 µM), 20.4%.

In the case of `COC(=O)CCCCCCCCCCC(=O)O`, the growth inhibition in assay [1] (setting [7]) is -3%; in assay [1] (setting [8]), -4%; in assay [1] (at 50.0 µM) it was 2.45%; in assay [2] (setting [7]), -1%; in assay [2] (setting [8]) it was -2%; in assay [2] (at 50.0 µM), -11.6%. The growth inhibition in assay [3] (setting [7]) was -2%; in assay [3] (setting [8]), 4%; in assay [3] (at 50.0 µM), -9.55%; in assay [4] (setting [7]), -9%; in assay [4] (setting [8]), -4%; in assay [4] (at 50.0 µM), -4.75%. Moreover, the growth inhibition in assay [5] (setting [7]) is -4%; in assay [5] (setting [8]), -9%; in assay [5] (at 50.0 µM), 38.6%; in assay [6] (setting [7]) it was -2%; in assay [6] (setting [8]) it was 2%; in assay [6] (at 50.0 µM) it was -6.6%.

Turning to `O=C(NN1C(=O)C(Cl)C1c1ccc(O)cc1)c1ccccc1O` (stereo not given), the growth inhibition is -4% in assay [1] (setting [7]); 78% (active) in assay [1] (setting [8]); 79.5% (active) in assay [1] (at 50.0 µM); 13% in assay [2] (setting [7]); 79% (active) in assay [2] (setting [8]); 61% in assay [2] (at 50.0 µM). Besides, the growth inhibition in assay [3] (setting [7]) is 0%; in assay [3] (setting [8]), 72% (active); in assay [3] (at 50.0 µM), 69.9%; in assay [4] (setting [7]) it was 13%; in assay [4] (setting [8]), 63%; in assay [4] (at 50.0 µM) it was 44%. The growth inhibition in assay [5] (setting [7]) was 11%; in assay [5] (setting [8]), 90% (active); in assay [5] (at 50.0 µM) it was 71.1% (active); in assay [6] (setting [7]), 20%; in assay [6] (setting [8]) it was 91% (active); in assay [6] (at 50.0 µM), 67.7%.

Regarding `CCc1cc(-c2ccco2)c(C#N)c(=S)n1C1OC(COC(C)=O)C(OC(C)=O)C(OC(C)=O)C1OC(C)=O` (stereo not given), the growth inhibition in assay [1] (setting [7]) is -2%; in assay [1] (setting [8]), -6%; in assay [1] (at 50.0 µM) it was 3.05%; in assay [2] (setting [7]), -15%; in assay [2] (setting [8]) it was -7%; in assay [2] (at 50.0 µM), 8.2%. Further, the growth inhibition in assay [3] (setting [7]) is -1%; in assay [3] (setting [8]), 6%; in assay [3] (at 50.0 µM), -19.4%; in assay [4] (setting [7]) it was 4%; in assay [4] (setting [8]), 22%; in assay [4] (at 50.0 µM), 8.6%. The growth inhibition in assay [5] (setting [7]) is 7%; in assay [5] (setting [8]) it was 21%; in assay [5] (at 50.0 µM), -0.25%; in assay [6] (setting [7]), -14%; in assay [6] (setting [8]) it was 5%; in assay [6] (at 50.0 µM), 34.1%.

On to `Cc1ccc(OCC2CO2)c(Br)c1` (stereo not given), for which the growth inhibition is 11% in assay [1] (setting [7]); 66% in assay [1] (setting [8]); 78.2% (active) in assay [1] (at 50.0 µM); 1% in assay [2] (setting [7]); 19% in assay [2] (setting [8]); 5.95% in assay [2] (at 50.0 µM). The growth inhibition is 15% in assay [3] (setting [7]); 71% (active) in assay [3] (setting [8]); 49.6% in assay [3] (at 50.0 µM); 4% in assay [4] (setting [7]); 15% in assay [4] (setting [8]); -44.6% in assay [4] (at 50.0 µM). The growth inhibition in assay [5] (setting [7]) is -1%; in assay [5] (setting [8]), 1%; in assay [5] (at 50.0 µM) it was -13.2%; in assay [6] (setting [7]), 17%; in assay [6] (setting [8]) it was 84% (active); in assay [6] (at 50.0 µM) it was 24.1%.

Regarding `CCCCCCCCCCCC(=O)OCCCCC`, the growth inhibition in assay [1] (setting [7]) was -5%; in assay [1] (setting [8]), 0%; in assay [1] (at 50.0 µM), 74.8% (active); in assay [2] (setting [7]) it was -1%; in assay [2] (setting [8]), 1%; in assay [2] (at 50.0 µM), 87.3% (active). Besides, the growth inhibition in assay [3] (setting [7]) was -3%; in assay [3] (setting [8]), 3%; in assay [3] (at 50.0 µM) it was 65.8%; in assay [4] (setting [7]), -1%; in assay [4] (setting [8]), -4%; in assay [4] (at 50.0 µM), -2.5%. The growth inhibition in assay [5] (setting [7]) is -2%; in assay [5] (setting [8]), -4%; in assay [5] (at 50.0 µM) it was 80.6% (active); in assay [6] (setting [7]), -8%; in assay [6] (setting [8]), 0%; in assay [6] (at 50.0 µM), 87.7% (active).

Consider `CCC(C)SC1SCC2C(=O)N(C)C3(CC3C)C(=O)OCC(NC(=O)c3nc4ccccc4cc3O)C(=O)NC(C)C(=O)N(C)C1C(=O)N(C)C1(CC1C)C(=O)OCC(NC(=O)c1nc3ccccc3cc1O)C(=O)NC(C)C(=O)N2C` (stereo not given), for which the growth inhibition was 98% (active) in assay [1] (setting [7]); 89% (active) in assay [1] (setting [8]); 89.7% (active) in assay [1] (at 50.0 µM); 99% (active) in assay [2] (setting [7]); 92% (active) in assay [2] (setting [8]); 91.9% (active) in assay [2] (at 50.0 µM). The growth inhibition was 80% (active) in assay [3] (setting [7]); 93% (active) in assay [3] (setting [8]); 92.4% (active) in assay [3] (at 50.0 µM); 79% (active) in assay [4] (setting [7]); 94% (active) in assay [4] (setting [8]); 88.7% (active) in assay [4] (at 50.0 µM). Besides, the growth inhibition in assay [5] (setting [7]) was 75% (active); in assay [5] (setting [8]), 93% (active); in assay [5] (at 50.0 µM), 91.2% (active); in assay [6] (setting [7]) it was 94% (active); in assay [6] (setting [8]), 84% (active); in assay [6] (at 50.0 µM), 89.8% (active).

Turning to `O=C(c1ccc(Cl)c([N+](=O)[O-])c1)c1ccc(Cl)c([N+](=O)[O-])c1`, the growth inhibition in assay [1] (setting [7]) was 21%; in assay [1] (setting [8]), 93% (active); in assay [1] (at 50.0 µM), 59%; in assay [2] (setting [7]), 12%; in assay [2] (setting [8]), 94% (active); in assay [2] (at 50.0 µM), 93.4% (active). The growth inhibition was 13% in assay [3] (setting [7]); 90% (active) in assay [3] (setting [8]); 85% (active) in assay [3] (at 50.0 µM); 1% in assay [4] (setting [7]); 80% (active) in assay [4] (setting [8]); 39.5% in assay [4] (at 50.0 µM). The growth inhibition was -8% in assay [5] (setting [7]); 95% (active) in assay [5] (setting [8]); 96.2% (active) in assay [5] (at 50.0 µM); 24% in assay [6] (setting [7]); 96% (active) in assay [6] (setting [8]); 96.7% (active) in assay [6] (at 50.0 µM).

For the compound `O=C1c2cccc3cc([N+](=O)[O-])cc(c23)C(=O)N1O`, the growth inhibition in assay [1] (setting [7]) is 34%; in assay [1] (setting [8]), 56%; in assay [1] (at 50.0 µM) it was 82.7% (active); in assay [2] (setting [7]) it was 15%; in assay [2] (setting [8]) it was 32%; in assay [2] (at 50.0 µM), 91.3% (active). Besides, the growth inhibition in assay [3] (setting [7]) was 13%; in assay [3] (setting [8]), 37%; in assay [3] (at 50.0 µM), 81.2% (active); in assay [4] (setting [7]) it was 20%; in assay [4] (setting [8]) it was 35%; in assay [4] (at 50.0 µM), 32.4%. Also, the growth inhibition in assay [5] (setting [7]) was 18%; in assay [5] (setting [8]), 64%; in assay [5] (at 50.0 µM), 70.5% (active); in assay [6] (setting [7]), 31%; in assay [6] (setting [8]) it was 71% (active); in assay [6] (at 50.0 µM) it was 80.7% (active).

Source of the values: PubChem BioAssay (NCI).
